Measured values reported in PMC11006913.
Where a chain is given by its changes, count along the chain named.

Key:
Assay in all cases: PBM; 200 nM protein, PBS
Settings in all cases: dsDNA, one strand shown
[1] = target: T1, NKX2-4 (Homo sapiens, UniProt Q9H2Z4 175-261, P217L)
T1 sequence: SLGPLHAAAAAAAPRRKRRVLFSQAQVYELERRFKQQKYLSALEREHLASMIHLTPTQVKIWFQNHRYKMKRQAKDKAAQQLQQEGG

[2] = target: T2, NKX2-4 (Homo sapiens, UniProt Q9H2Z4 175-261, T231S)
T2 sequence: T1 sequence with L43P, T57S

[3] = target: T3, NKX2-4 (Homo sapiens, UniProt Q9H2Z4 175-261)
T3 sequence: T1 sequence with L43P

[4] = target: T4, NKX2-4 (Homo sapiens, UniProt Q9H2Z4 175-261, R246Q)
T4 sequence: T1 sequence with L43P, R72Q

[5] = target: ALX4 (Homo sapiens, UniProt Q9H161 200-286)
Sequence of ALX4 (Homo sapiens, UniProt Q9H161 200-286) (Q9H161 200-286): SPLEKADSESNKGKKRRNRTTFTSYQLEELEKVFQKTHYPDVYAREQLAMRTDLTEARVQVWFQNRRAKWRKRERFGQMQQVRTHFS

[6] = target: ALX4 (Homo sapiens, UniProt Q9H161 200-286, Q225E)
Sequence of ALX4 (Homo sapiens, UniProt Q9H161 200-286, Q225E) (Q9H161 200-286 Q225E): as the sequence (Q9H161 200-286) above, with Q26E counted along it

[7] = target: MSX2 (Homo sapiens, UniProt P35548 130-214, R199I)
Sequence of MSX2 (Homo sapiens, UniProt P35548 130-214, R199I) (P35548 130-214 R199I): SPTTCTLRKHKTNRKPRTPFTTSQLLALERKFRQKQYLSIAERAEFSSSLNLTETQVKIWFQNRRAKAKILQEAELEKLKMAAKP

[8] = target: ALX1 (Homo sapiens, UniProt Q15699 118-204, L144V)
Sequence of ALX1 (Homo sapiens, UniProt Q15699 118-204, L144V) (Q15699 118-204 L144V): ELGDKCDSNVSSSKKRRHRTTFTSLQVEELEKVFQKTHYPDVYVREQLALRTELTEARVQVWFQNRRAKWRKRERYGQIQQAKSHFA

[9] = target: ALX1 (Homo sapiens, UniProt Q15699 118-204, L144R)
Sequence of ALX1 (Homo sapiens, UniProt Q15699 118-204, L144R) (Q15699 118-204 L144R): as the sequence (Q15699 118-204 L144V) above, with V27R counted along it

[10] = target: MSX2 (Homo sapiens, UniProt P35548 130-214)
Sequence of MSX2 (Homo sapiens, UniProt P35548 130-214) (P35548 130-214): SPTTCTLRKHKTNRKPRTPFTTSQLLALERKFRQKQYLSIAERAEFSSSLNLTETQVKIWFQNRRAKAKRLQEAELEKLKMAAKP

[11] = target: MSX2 (Homo sapiens, UniProt P35548 130-214, F161Y)
Sequence of MSX2 (Homo sapiens, UniProt P35548 130-214, F161Y) (P35548 130-214 F161Y): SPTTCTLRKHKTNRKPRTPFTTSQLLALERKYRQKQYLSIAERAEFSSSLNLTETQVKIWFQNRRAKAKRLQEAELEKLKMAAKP

[12] = target: ALX1 (Homo sapiens, UniProt Q15699 118-204)
Sequence of ALX1 (Homo sapiens, UniProt Q15699 118-204) (Q15699 118-204): as the sequence (Q15699 118-204 L144V) above, with V27L counted along it

[13] = target: HOXA2 (Homo sapiens, UniProt O43364 129-215, R185T)
Sequence of HOXA2 (Homo sapiens, UniProt O43364 129-215, R185T) (O43364 129-215 R185T): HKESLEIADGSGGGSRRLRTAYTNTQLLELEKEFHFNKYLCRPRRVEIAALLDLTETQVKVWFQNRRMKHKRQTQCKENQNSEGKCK

[14] = target: HOXA2 (Homo sapiens, UniProt O43364 129-215, R185K)
Sequence of HOXA2 (Homo sapiens, UniProt O43364 129-215, R185K) (O43364 129-215 R185K): as the sequence (O43364 129-215 R185T) above, with T57K counted along it

[15] = target: VAX1 (Homo sapiens, UniProt Q5SQQ9 86-172)
Sequence of VAX1 (Homo sapiens, UniProt Q5SQQ9 86-172) (Q5SQQ9 86-172): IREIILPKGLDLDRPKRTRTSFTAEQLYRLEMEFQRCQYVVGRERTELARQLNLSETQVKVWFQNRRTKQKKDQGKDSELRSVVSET

[16] = target: VAX1 (Homo sapiens, UniProt Q5SQQ9 86-172, T142I)
Sequence of VAX1 (Homo sapiens, UniProt Q5SQQ9 86-172, T142I) (Q5SQQ9 86-172 T142I): as the sequence (Q5SQQ9 86-172) above, with T57I counted along it

[17] = target: HOXA2 (Homo sapiens, UniProt O43364 129-215, Y150S)
Sequence of HOXA2 (Homo sapiens, UniProt O43364 129-215, Y150S) (O43364 129-215 Y150S): as the sequence (O43364 129-215 R185T) above, with Y22S, T57R counted along it

[18] = target: HOXA2 (Homo sapiens, UniProt O43364 129-215)
Sequence of HOXA2 (Homo sapiens, UniProt O43364 129-215) (O43364 129-215): as the sequence (O43364 129-215 R185T) above, with T57R counted along it

[19] = target: VAX1 (Homo sapiens, UniProt Q5SQQ9 86-172, K157R)
Sequence of VAX1 (Homo sapiens, UniProt Q5SQQ9 86-172, K157R) (Q5SQQ9 86-172 K157R): as the sequence (Q5SQQ9 86-172) above, with K72R counted along it

[20] = target: HOXD13 (Homo sapiens, UniProt P35453 263-343, T313R)
Sequence of HOXD13 (Homo sapiens, UniProt P35453 263-343, T313R) (P35453 263-343 T313R): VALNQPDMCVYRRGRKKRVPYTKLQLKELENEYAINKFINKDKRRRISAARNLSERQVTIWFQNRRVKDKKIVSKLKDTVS

[21] = target: HOXD13 (Homo sapiens, UniProt P35453 263-343)
Sequence of HOXD13 (Homo sapiens, UniProt P35453 263-343) (P35453 263-343): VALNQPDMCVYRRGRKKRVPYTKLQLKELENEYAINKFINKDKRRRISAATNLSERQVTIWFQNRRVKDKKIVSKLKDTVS

[22] = target: HOXD13 (Homo sapiens, UniProt P35453 263-343, T313A)
Sequence of HOXD13 (Homo sapiens, UniProt P35453 263-343, T313A) (P35453 263-343 T313A): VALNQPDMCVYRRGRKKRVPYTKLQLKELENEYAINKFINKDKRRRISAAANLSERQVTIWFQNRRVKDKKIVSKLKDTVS

[23] = target: HOXB6 (Homo sapiens, UniProt P17509 132-218, K202E)
Sequence of HOXB6 (Homo sapiens, UniProt P17509 132-218, K202E) (P17509 132-218 K202E): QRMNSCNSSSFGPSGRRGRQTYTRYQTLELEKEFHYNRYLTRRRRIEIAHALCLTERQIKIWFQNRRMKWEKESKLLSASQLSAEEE

[24] = target: HOXB6 (Homo sapiens, UniProt P17509 132-218)
Sequence of HOXB6 (Homo sapiens, UniProt P17509 132-218) (P17509 132-218): as the sequence (P17509 132-218 K202E) above, with E71K counted along it

[25] = target: T5, NKX2-6 (Homo sapiens, UniProt A6NCS4 118-204, R150C)
T5 sequence: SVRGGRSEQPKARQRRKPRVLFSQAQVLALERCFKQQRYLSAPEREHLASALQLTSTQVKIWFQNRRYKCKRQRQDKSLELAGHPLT

[26] = target: PRRX1 (Homo sapiens, UniProt P54821 80-166, F113S)
Sequence of PRRX1 (Homo sapiens, UniProt P54821 80-166, F113S) (P54821 80-166 F113S): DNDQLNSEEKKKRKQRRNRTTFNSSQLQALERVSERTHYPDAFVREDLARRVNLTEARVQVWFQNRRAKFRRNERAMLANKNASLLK

[27] = target: PRRX1 (Homo sapiens, UniProt P54821 80-166)
Sequence of PRRX1 (Homo sapiens, UniProt P54821 80-166) (P54821 80-166): as the sequence (P54821 80-166 F113S) above, with S34F counted along it

Sequence: GTGAAGGA
- binding signal [1]: 11.6 upbm affinity estimate (log intensity, higher = more binding, comparable within an allelic series)
- binding signal [2]: 12 upbm affinity estimate (log intensity, higher = more binding, comparable within an allelic series)
- binding signal [3]: 11.5 upbm affinity estimate (log intensity, higher = more binding, comparable within an allelic series)
- binding signal [4]: 11.6 upbm affinity estimate (log intensity, higher = more binding, comparable within an allelic series)

Sequence: AGATGCCG
- binding signal [1]: 9.76 upbm affinity estimate (log intensity, higher = more binding, comparable within an allelic series)
- binding signal [2]: 9.8 upbm affinity estimate (log intensity, higher = more binding, comparable within an allelic series)
- binding signal [5]: 8.1 upbm affinity estimate (log intensity, higher = more binding, comparable within an allelic series)
- binding signal [3]: 9.82 upbm affinity estimate (log intensity, higher = more binding, comparable within an allelic series)
- binding signal [6]: 8.32 upbm affinity estimate (log intensity, higher = more binding, comparable within an allelic series)
- binding signal [4]: 9.91 upbm affinity estimate (log intensity, higher = more binding, comparable within an allelic series)

Sequence: ACCCCTGG
- binding signal [1]: 9.8 upbm affinity estimate (log intensity, higher = more binding, comparable within an allelic series)
- binding signal [2]: 9.68 upbm affinity estimate (log intensity, higher = more binding, comparable within an allelic series)
- binding signal [3]: 9.75 upbm affinity estimate (log intensity, higher = more binding, comparable within an allelic series)
- binding signal [7]: 9.54 upbm affinity estimate (log intensity, higher = more binding, comparable within an allelic series)
- binding signal [8]: 6.31 upbm affinity estimate (log intensity, higher = more binding, comparable within an allelic series)
- binding signal [9]: 6.38 upbm affinity estimate (log intensity, higher = more binding, comparable within an allelic series)
- binding signal [10]: 9.55 upbm affinity estimate (log intensity, higher = more binding, comparable within an allelic series)
- binding signal [4]: 9.71 upbm affinity estimate (log intensity, higher = more binding, comparable within an allelic series)
- binding signal [11]: 9.58 upbm affinity estimate (log intensity, higher = more binding, comparable within an allelic series)
- binding signal [12]: 6.28 upbm affinity estimate (log intensity, higher = more binding, comparable within an allelic series)

Sequence: AAAGAGGC
- binding signal [1]: 11.7 upbm affinity estimate (log intensity, higher = more binding, comparable within an allelic series)
- binding signal [2]: 11.9 upbm affinity estimate (log intensity, higher = more binding, comparable within an allelic series)
- binding signal [3]: 11.6 upbm affinity estimate (log intensity, higher = more binding, comparable within an allelic series)
- binding signal [4]: 11.9 upbm affinity estimate (log intensity, higher = more binding, comparable within an allelic series)

Sequence: AGAGGGCT
- binding signal [1]: 11.7 upbm affinity estimate (log intensity, higher = more binding, comparable within an allelic series)
- binding signal [2]: 11.9 upbm affinity estimate (log intensity, higher = more binding, comparable within an allelic series)
- binding signal [3]: 11.7 upbm affinity estimate (log intensity, higher = more binding, comparable within an allelic series)

Sequence: GCCACGCC
- binding signal [1]: 9.91 upbm affinity estimate (log intensity, higher = more binding, comparable within an allelic series)
- binding signal [2]: 9.93 upbm affinity estimate (log intensity, higher = more binding, comparable within an allelic series)
- binding signal [3]: 9.88 upbm affinity estimate (log intensity, higher = more binding, comparable within an allelic series)
- binding signal [13]: 7.26 upbm affinity estimate (log intensity, higher = more binding, comparable within an allelic series)
- binding signal [14]: 10.2 upbm affinity estimate (log intensity, higher = more binding, comparable within an allelic series)
- binding signal [4]: 9.85 upbm affinity estimate (log intensity, higher = more binding, comparable within an allelic series)
- binding signal [15]: 7.13 upbm affinity estimate (log intensity, higher = more binding, comparable within an allelic series)
- binding signal [16]: 7.33 upbm affinity estimate (log intensity, higher = more binding, comparable within an allelic series)
- binding signal [17]: 10.4 upbm affinity estimate (log intensity, higher = more binding, comparable within an allelic series)
- binding signal [18]: 7.17 upbm affinity estimate (log intensity, higher = more binding, comparable within an allelic series)
- binding signal [19]: 7.18 upbm affinity estimate (log intensity, higher = more binding, comparable within an allelic series)

Sequence: CGCCGCAG
- binding signal [1]: 9.48 upbm affinity estimate (log intensity, higher = more binding, comparable within an allelic series)
- binding signal [2]: 9.2 upbm affinity estimate (log intensity, higher = more binding, comparable within an allelic series)
- binding signal [3]: 9.51 upbm affinity estimate (log intensity, higher = more binding, comparable within an allelic series)
- binding signal [20]: 9.57 upbm affinity estimate (log intensity, higher = more binding, comparable within an allelic series)
- binding signal [21]: 9.58 upbm affinity estimate (log intensity, higher = more binding, comparable within an allelic series)
- binding signal [4]: 9.58 upbm affinity estimate (log intensity, higher = more binding, comparable within an allelic series)
- binding signal [22]: 9.63 upbm affinity estimate (log intensity, higher = more binding, comparable within an allelic series)

Sequence: CCAGGCTC
- binding signal [1]: 9.76 upbm affinity estimate (log intensity, higher = more binding, comparable within an allelic series)
- binding signal [2]: 9.75 upbm affinity estimate (log intensity, higher = more binding, comparable within an allelic series)
- binding signal [3]: 9.7 upbm affinity estimate (log intensity, higher = more binding, comparable within an allelic series)
- binding signal [23]: 9.08 upbm affinity estimate (log intensity, higher = more binding, comparable within an allelic series)
- binding signal [4]: 9.86 upbm affinity estimate (log intensity, higher = more binding, comparable within an allelic series)
- binding signal [24]: 9.18 upbm affinity estimate (log intensity, higher = more binding, comparable within an allelic series)

Sequence: ACCAACGG
- binding signal [1]: 9.32 upbm affinity estimate (log intensity, higher = more binding, comparable within an allelic series)
- binding signal [2]: 9.25 upbm affinity estimate (log intensity, higher = more binding, comparable within an allelic series)
- binding signal [3]: 9.28 upbm affinity estimate (log intensity, higher = more binding, comparable within an allelic series)
- binding signal [4]: 9.29 upbm affinity estimate (log intensity, higher = more binding, comparable within an allelic series)

Sequence: CAAGTGCA
- binding signal [1]: 12.1 upbm affinity estimate (log intensity, higher = more binding, comparable within an allelic series)
- binding signal [2]: 12.5 upbm affinity estimate (log intensity, higher = more binding, comparable within an allelic series)
- binding signal [3]: 12 upbm affinity estimate (log intensity, higher = more binding, comparable within an allelic series)
- binding signal [25]: 11.4 upbm affinity estimate (log intensity, higher = more binding, comparable within an allelic series)
- binding signal [4]: 12.7 upbm affinity estimate (log intensity, higher = more binding, comparable within an allelic series)

Sequence: CCCGCCTC
- binding signal [1]: 9.39 upbm affinity estimate (log intensity, higher = more binding, comparable within an allelic series)
- binding signal [2]: 9.25 upbm affinity estimate (log intensity, higher = more binding, comparable within an allelic series)
- binding signal [26]: 9.33 upbm affinity estimate (log intensity, higher = more binding, comparable within an allelic series)
- binding signal [3]: 9.39 upbm affinity estimate (log intensity, higher = more binding, comparable within an allelic series)
- binding signal [4]: 9.31 upbm affinity estimate (log intensity, higher = more binding, comparable within an allelic series)
- binding signal [27]: 8.99 upbm affinity estimate (log intensity, higher = more binding, comparable within an allelic series)

Sequence: ACTCCTCG
- binding signal [1]: 11.6 upbm affinity estimate (log intensity, higher = more binding, comparable within an allelic series)
- binding signal [2]: 11.8 upbm affinity estimate (log intensity, higher = more binding, comparable within an allelic series)
- binding signal [3]: 11.5 upbm affinity estimate (log intensity, higher = more binding, comparable within an allelic series)

Sequence: CCCTGCAG
- binding signal [1]: 9.9 upbm affinity estimate (log intensity, higher = more binding, comparable within an allelic series)
- binding signal [2]: 9.92 upbm affinity estimate (log intensity, higher = more binding, comparable within an allelic series)
- binding signal [3]: 9.89 upbm affinity estimate (log intensity, higher = more binding, comparable within an allelic series)
- binding signal [4]: 9.93 upbm affinity estimate (log intensity, higher = more binding, comparable within an allelic series)
